From PubChem
A selection follows.
aSyn 5UTR act – Activators via SNCA 5'UTR binding, MLPCN; alpha-synuclein 5'UTR reporter, activators screen; 300,000 tested, 7.1% active; activity score, % (tested at 7.5 µM), hits read low; AID 1814; in the data active = activity score below about -60%
* marks the source's active call; other numbers are inactive results.

SMILES	aSyn 5UTR act
c1cncc(-c2nc3cc4ccccc4cc3[nH]2)c1	-79*
COc1ccc(-c2cc(=O)c3ccccc3s2)cc1	-248*
NS(=O)(=O)c1ccc(N/N=C/c2cn(-c3ccccc3)nc2-c2ccccc2)c([N+](=O)[O-])c1	-121*
CCC(=O)NCCc1nc2cc(NC(=O)c3ccco3)ccc2n1C	-73*
COc1ccc2cc(-c3cc(C(=O)OCC(=O)Nc4c(C)n(C)n(-c5ccccc5)c4=O)c4ccccc4n3)ccc2c1	52
Cc1cccc(OCC(=O)N2CCC(c3ccccc3)C2)c1 (stereo not drawn)	-158*
S=C(Nc1ccc2c(c1)OCO2)Nc1ccc2c(c1)OCO2	-107*
COc1ccc(/C=C/C(=O)Nc2ccccc2)cc1OC	-140*
COc1cc(OC)cc(C(=O)Nc2ccc3c(c2)OCCO3)c1	-123*
Cc1ccc(/C=C2\SC(=S)N(CCCC(=O)Nc3ccccn3)C2=O)cc1	107
O=C(COc1ccccc1Cl)N1CCc2ccccc21	-135*
C/C(Cl)=C/CSc1nn2c(=O)c3ccccc3nc2s1	-100*
O=C1NCCN/C1=C\C(=O)c1ccc(F)cc1	-81*
COc1cccc(/C=N/N2CCN(c3ccccc3OC)CC2)c1	-93*
O=C(Nc1ccc(OC(F)F)c(Cl)c1)c1ccccn1	-92*
CCSc1nsc(NC(=O)Nc2ccc(F)cc2F)n1	-138*
O=[N+]([O-])c1ccc(F)cc1OCc1nc(-c2cccs2)no1	-177*
N#Cc1cnn(-c2ncnc3sc(-c4ccccc4)cc23)c1N	-65*
CC(C)(C)c1ccc(C(=O)Nc2ncn[nH]2)cc1	-134*
CCOc1ccc(-n2nc3ccc(NC(=O)CC)cc3n2)cc1	-120*
CCOC(=O)c1ccc(-c2ccc(/C=C(\C#N)C(=O)NCC3CCCO3)o2)cc1 (stereo not drawn)	-85*
COc1ccc(/C=N/Nc2cc(C)nc3ccc(OC)cc23)c(OC)c1	117
COc1ccc(OCC(=O)Nc2nc3ccccc3[nH]2)cc1	-123*
CC1=CC(C)(C)N=C(Nc2ccc(C)cc2)S1	-169*
CC(C)(C)c1cc[n+](/C(C(=S)Nc2ccccc2F)=C(/[O-])c2ccc3c(c2)OCCO3)cc1	-74*
SMILES	aSyn 5UTR act
O=C1C2C3CCC(C3)C2C(=O)N1c1ccc(OS(=O)(=O)c2ccccc2)cc1 (stereo not drawn)	-178*
O=C(Nc1nc(-c2ccccc2)cs1)c1ccco1	-98*
Cc1ccc(O)c(NC(=O)c2cc(-c3ccccc3)on2)c1	-254*
c1ccc(-c2csc(-c3cccnc3)n2)cc1	-78*
O=C(Nc1scc(-c2ccc(F)cc2)c1C(=O)O)c1ccco1	-77*
Cc1ccc(N=Nc2c(C)[nH]n(C(N)=S)c2=O)cc1	-116*
CCCOC(c1ccccc1)(c1ccc(C(F)(F)F)cc1)C(Oc1nc(C)cc(C)n1)C(=O)O (stereo not drawn)	61
COc1cc(/C=N/NC(=O)c2nnn(-c3nonc3N)c2C(C)C)ccc1OCc1ccccc1	-82*
O=C(Nc1ccc(F)cc1F)c1cc2n(n1)C(C(F)(F)F)C1CCCCC1N2 (stereo not drawn)	-69*
Cc1ccc(C(=O)c2cnc3cc4c(cc3c2S(=O)(=O)c2ccccc2)OCCO4)cc1	-133*
NNC(=S)Nc1ccccc1Cl	-185*
COC(=O)C(Cc1ccc(OC(=O)c2ccccc2Cl)cc1)N1Cc2ccccc2C1=O (stereo not drawn)	-88*
CCCCN(C)S(=O)(=O)c1ccc(C(=O)Nc2nnc(-c3cccs3)o2)cc1	81
Cc1ccnc(S(=O)(=O)Cc2ccc([N+](=O)[O-])cc2)n1	-70*
COc1ccc(-n2ncc3c(NCCCn4ccnc4)ncnc32)cc1	-122*
CCC/C=N/Nc1nc2ccccc2s1	-244*
O=C(NC1CCCCC1)C(=S)NCCc1ccccc1	-62*
COc1cc(C=C2C(=O)OC(C)(C)OC2=O)ccc1OCC(=O)Nc1ccccc1	-123*
O=c1c(Cl)c(Cl)cnn1Cc1nnc(-c2ccc(Cl)cc2)o1	-179*
Cc1ccc(/C=N/Nc2cccc3cccnc23)c(O)c1	-271*
CC(=O)NC(=S)Nc1ccc(-c2nc3ccc(C)cc3s2)cc1	-272*
COC(=O)c1ccc(-c2ccc(/C=N/N3C(=O)C4C5C=CC(CC5)C4C3=O)o2)cc1 (stereo not drawn)	-191*
Cc1ccc(-c2cc(C(=O)N/N=C/c3c(C)nn(C)c3C)c3ccccc3n2)cc1C	-73*
COc1cc(/C=N/NS(=O)(=O)c2ccc(C)cc2)ccc1OCc1cccc(C(=O)O)c1	90
Cc1cc(Cl)ccc1OCc1cn2cccnc2n1	-124*
SMILES	aSyn 5UTR act
O=C(N/N=C/c1ccc([N+](=O)[O-])o1)c1cc(-c2ccncc2)nc2ccccc12	-67*
CCN(Cc1ccccc1)c1ccc(/C=C(\C#N)c2ccccn2)cc1	-137*
COc1ccc2nc(-c3ccccc3)cc(OC)c2c1	-107*
Fc1ccccc1CSc1nnc(-c2ccccc2)o1	-152*
O=C(CSc1ccccn1)Nc1ccc2c(c1)OCCO2	-65*
O=C(Nc1ccccn1)c1ccc2ccccc2c1O	-144*
c1ccc(-c2csc(Nc3cccnc3)n2)cc1	-164*
COC(=O)c1cnn(-c2cc(Oc3cccc(C)c3)ncn2)c1N	-138*
c1ccc(-n2cnc3cc(NCc4cccs4)ccc32)cc1	-167*
Cc1ccc(C(=O)N/N=c2\sc3ccccc3n2C)cc1	-62*
O=C(/C=C\Nc1ccc2c(c1)OCO2)c1cccs1	-147*
CCNc1nnc(-c2ccc(C)cc2)o1	-80*
O=C(CSc1nnc2ccccn12)c1ccc(Cl)cc1	-67*
O=C(Nc1cccc(-c2nc3cc(Cl)ccc3o2)c1)C1CCCO1 (stereo not drawn)	-72*
CC(C)c1cc(C(=O)Nc2ccc3c(c2)OCO3)no1	-173*
O=C(Nc1ccc(F)cc1)c1ccc2nc[nH]c2c1	-82*
CN(C)c1ccc(/C=N/NC(=O)c2ccccc2Cl)cc1	-125*
N#Cc1cc2ccc(N3CCOCC3)cc2cc1C#N	-73*
Cc1[nH]c2ccccc2c1/C=N/Nc1cccc(C(=O)O)c1	-101*
N/C(=N\OCc1ccccc1)c1nonc1N	-98*
Cc1ccc(S(=O)(=O)N2CCCCC2CCNC(=O)C(=O)NCCc2ccco2)cc1 (stereo not drawn)	-102*
Cc1ccc(S(=O)(=O)Nc2cccc3cccnc23)cc1	63
COc1cc(/C=N/Nc2cccc3cccnc23)cc(OC)c1O	-94*
Cc1cccc(NC(=S)Nc2ccccn2)c1	-71*
O=C(CC(Nc1ccc(F)cc1)c1ccccc1)c1ccccc1 (stereo not drawn)	-89*
SMILES	aSyn 5UTR act
O=C(N/N=C/c1ccccn1)NC12CC3CC(CC(C3)C1)C2	-105*
COC(=O)C1CCN(C(=O)c2ccc3nc(-c4cccc(OC)c4)oc3c2)CC1	-136*
CN1C2CCC1/C(=C\c1ccccc1)C(=O)/C2=C\c1ccccc1	-185*
O=C(Nc1ccc2nsnc2c1)N1CCCCCC1	-98*
O=C(NC(Nc1nc2ccc([N+](=O)[O-])cc2s1)(C(F)(F)F)C(F)(F)F)c1ccccc1Cl	86
N/C(=N\OC(=O)c1ccccc1Cl)c1cccnc1	-168*
COc1ccc(CNC(=O)c2c(C)oc3c2C(=O)c2ccccc2C3=O)cc1	103
CCSc1ccc(/C(N)=N/OC(=O)c2cccs2)cn1	-120*
O=C(c1ccc(-c2ccc([N+](=O)[O-])cc2Cl)o1)N1CCOCC1	-135*
COc1ccc(NC(=O)C(=S)N2CCCC2)cc1	-63*
COc1ccc2c(c1)C(C)=CC(C)(C)N2S(=O)(=O)c1ccc(NC(C)=O)cc1	71
O=[N+]([O-])c1ccc(N/N=C\c2cccnc2)nc1	-84*
COc1ccc(-c2noc(CSc3ccccc3)n2)cc1OC	-114*
COC(=O)C(Cc1ccc(OC(=O)c2ccc(C)cc2)cc1)N1Cc2ccccc2C1=O (stereo not drawn)	-67*
